Targets with a hit are over-represented here; the source holds about 7,900 in all. About 0.6% of all pairs of compound and target were hits. Unmarked numbers belong to inactive results.
Each target was assayed with C1=CC=C2C(=C1)C3=NNC4=CC=CC(=C43)C2=O (assay: log2 fold change, soluble protein after heating vs DMSO (PISA); higher = thermal stabilisation; K562 cells, 10 uM, 30 min; active = over 0.2 and 3.5 SD of the protein, either way, in both replicates (recomputed)).
Summary of the method: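 Values are thermal stability changes relative to control samples and are taken from duplicates. They are stated as log2 fold changes. Before quantification by TMTpro 16plex LC-MS/MS with equalised channel sums, K562 cells at 2×10^6 cells/mL were treated with 10 μM compound for 30 min, heated in aliquots for 3 min across 48°C-58°C, pooled, extracted in PBS with 0.5% NP-40 at 4°C, and centrifuged at 21,000xg for 90 min to give the soluble supernatant.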
Sequence of UniProt Q96K49 (Q96K49 whole entry, looked up): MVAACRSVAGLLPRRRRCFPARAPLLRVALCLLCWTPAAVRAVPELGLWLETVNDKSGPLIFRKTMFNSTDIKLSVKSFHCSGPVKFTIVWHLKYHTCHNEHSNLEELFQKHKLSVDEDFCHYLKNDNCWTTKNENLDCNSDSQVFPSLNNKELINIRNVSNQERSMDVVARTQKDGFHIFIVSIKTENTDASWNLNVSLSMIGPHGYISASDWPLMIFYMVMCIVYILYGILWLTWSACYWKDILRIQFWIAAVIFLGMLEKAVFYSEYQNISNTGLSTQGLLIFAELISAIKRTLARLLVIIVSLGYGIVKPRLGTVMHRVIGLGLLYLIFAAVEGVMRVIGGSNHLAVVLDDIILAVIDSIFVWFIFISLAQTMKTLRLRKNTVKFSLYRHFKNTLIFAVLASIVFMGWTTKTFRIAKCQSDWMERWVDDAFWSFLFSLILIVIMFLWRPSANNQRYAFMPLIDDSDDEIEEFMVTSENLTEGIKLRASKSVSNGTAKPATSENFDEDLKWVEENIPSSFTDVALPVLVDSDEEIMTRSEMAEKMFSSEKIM
Sequence of UniProt Q01081 (Q01081 whole entry, looked up): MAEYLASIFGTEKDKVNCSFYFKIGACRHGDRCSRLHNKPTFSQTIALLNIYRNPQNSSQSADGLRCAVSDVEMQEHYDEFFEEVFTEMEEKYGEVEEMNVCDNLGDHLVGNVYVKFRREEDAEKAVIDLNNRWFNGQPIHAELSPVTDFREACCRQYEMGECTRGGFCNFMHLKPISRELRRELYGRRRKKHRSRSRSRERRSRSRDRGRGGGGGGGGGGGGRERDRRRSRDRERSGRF
Sequence of UniProt Q9UHP3 (Q9UHP3 whole entry, looked up): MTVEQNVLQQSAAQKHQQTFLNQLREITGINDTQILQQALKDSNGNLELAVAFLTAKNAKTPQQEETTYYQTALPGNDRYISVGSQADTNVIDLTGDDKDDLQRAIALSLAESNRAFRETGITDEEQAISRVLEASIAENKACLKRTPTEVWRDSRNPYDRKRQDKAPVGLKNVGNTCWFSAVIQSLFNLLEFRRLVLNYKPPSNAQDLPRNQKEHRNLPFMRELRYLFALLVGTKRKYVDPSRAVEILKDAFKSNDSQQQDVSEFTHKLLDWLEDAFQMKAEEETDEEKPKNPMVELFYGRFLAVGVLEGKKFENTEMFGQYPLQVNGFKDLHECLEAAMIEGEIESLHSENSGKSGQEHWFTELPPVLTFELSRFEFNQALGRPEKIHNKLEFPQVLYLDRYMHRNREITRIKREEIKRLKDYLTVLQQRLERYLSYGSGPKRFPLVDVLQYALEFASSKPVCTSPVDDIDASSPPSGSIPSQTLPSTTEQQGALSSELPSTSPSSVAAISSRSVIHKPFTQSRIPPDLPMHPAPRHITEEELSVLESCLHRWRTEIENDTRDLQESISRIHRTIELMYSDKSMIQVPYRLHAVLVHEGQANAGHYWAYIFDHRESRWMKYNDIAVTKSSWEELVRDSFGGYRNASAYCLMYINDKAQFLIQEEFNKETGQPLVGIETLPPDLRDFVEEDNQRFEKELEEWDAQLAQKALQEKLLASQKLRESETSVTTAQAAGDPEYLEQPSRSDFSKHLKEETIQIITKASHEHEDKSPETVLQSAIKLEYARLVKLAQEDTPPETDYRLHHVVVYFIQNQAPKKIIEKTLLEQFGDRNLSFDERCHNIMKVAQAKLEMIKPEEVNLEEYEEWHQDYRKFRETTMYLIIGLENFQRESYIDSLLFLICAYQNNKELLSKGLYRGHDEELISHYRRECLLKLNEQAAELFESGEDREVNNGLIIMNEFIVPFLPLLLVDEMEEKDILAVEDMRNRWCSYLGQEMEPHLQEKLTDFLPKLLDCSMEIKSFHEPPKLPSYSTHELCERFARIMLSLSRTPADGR
Sequence of UniProt Q14157 (Q14157 whole entry, looked up): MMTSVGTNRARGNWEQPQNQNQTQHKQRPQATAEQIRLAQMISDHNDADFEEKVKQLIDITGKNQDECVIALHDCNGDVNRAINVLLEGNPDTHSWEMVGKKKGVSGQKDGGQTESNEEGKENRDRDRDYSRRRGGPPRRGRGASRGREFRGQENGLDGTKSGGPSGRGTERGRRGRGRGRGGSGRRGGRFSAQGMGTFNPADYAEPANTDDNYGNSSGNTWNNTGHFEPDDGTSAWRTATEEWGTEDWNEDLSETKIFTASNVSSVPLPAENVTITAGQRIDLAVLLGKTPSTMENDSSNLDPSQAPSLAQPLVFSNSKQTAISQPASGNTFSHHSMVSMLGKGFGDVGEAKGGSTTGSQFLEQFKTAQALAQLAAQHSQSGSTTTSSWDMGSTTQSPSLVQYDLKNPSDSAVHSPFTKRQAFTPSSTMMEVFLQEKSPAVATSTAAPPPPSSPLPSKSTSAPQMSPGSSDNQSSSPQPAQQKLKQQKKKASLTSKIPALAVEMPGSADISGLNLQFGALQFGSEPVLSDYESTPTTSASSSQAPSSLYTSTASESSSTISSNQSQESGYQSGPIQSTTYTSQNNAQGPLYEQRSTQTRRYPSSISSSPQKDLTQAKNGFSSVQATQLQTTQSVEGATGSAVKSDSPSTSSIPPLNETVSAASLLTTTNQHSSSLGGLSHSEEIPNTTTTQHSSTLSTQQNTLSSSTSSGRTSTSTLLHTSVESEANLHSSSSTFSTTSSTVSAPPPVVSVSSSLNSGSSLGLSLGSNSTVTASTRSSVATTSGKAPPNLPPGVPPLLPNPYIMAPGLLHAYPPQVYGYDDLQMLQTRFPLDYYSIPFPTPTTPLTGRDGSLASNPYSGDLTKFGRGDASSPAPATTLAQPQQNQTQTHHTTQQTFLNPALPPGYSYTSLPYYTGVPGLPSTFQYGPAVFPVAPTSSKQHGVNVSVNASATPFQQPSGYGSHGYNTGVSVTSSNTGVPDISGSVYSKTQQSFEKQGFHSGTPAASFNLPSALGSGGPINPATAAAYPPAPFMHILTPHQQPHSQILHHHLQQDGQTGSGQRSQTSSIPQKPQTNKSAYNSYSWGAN
Sequence of UniProt Q93009 (Q93009 whole entry, looked up): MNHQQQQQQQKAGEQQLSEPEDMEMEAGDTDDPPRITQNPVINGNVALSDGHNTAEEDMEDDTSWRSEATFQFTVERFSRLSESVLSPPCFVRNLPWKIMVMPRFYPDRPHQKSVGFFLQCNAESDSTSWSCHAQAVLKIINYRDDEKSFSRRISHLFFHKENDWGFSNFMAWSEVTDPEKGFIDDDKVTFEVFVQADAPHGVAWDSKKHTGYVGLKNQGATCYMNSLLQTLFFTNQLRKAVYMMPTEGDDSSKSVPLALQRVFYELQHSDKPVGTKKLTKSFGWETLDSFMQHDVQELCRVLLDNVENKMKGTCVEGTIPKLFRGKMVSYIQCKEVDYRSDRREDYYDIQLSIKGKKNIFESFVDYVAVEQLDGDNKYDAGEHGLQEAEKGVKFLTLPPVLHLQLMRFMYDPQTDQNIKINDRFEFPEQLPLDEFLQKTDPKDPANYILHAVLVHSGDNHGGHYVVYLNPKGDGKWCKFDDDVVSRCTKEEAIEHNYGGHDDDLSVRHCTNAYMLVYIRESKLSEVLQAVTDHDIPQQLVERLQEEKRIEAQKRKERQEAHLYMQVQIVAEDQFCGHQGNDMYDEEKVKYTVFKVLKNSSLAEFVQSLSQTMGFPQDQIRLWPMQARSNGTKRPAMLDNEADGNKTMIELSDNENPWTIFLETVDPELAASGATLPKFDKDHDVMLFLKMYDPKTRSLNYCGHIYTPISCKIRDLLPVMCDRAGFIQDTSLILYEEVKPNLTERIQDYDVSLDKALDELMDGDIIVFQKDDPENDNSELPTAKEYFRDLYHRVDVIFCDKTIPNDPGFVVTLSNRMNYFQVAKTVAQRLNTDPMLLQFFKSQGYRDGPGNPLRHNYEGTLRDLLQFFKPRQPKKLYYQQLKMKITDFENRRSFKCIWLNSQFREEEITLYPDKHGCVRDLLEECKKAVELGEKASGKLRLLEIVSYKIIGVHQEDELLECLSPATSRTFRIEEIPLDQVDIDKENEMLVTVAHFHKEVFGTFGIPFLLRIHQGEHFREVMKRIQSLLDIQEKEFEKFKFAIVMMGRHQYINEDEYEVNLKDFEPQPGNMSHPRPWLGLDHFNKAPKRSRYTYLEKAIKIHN
Sequence of UniProt Q9Y5K5 (Q9Y5K5 whole entry, looked up): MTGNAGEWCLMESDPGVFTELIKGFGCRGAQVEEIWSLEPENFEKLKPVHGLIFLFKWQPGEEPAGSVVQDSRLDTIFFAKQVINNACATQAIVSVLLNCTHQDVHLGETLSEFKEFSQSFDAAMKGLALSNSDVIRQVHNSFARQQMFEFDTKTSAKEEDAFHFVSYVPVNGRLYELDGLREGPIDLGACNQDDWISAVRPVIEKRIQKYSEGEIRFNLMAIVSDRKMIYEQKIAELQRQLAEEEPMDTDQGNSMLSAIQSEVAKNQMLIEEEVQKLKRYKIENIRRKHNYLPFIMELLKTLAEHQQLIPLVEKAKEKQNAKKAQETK
Sequence of UniProt Q9P0T7 (Q9P0T7 whole entry, looked up): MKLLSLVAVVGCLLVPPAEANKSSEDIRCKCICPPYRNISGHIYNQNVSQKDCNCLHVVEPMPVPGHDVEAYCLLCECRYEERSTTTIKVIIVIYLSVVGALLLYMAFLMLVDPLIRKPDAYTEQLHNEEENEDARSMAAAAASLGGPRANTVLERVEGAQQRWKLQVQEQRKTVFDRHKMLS
Sequence of UniProt Q8NEZ2 (Q8NEZ2 whole entry, looked up): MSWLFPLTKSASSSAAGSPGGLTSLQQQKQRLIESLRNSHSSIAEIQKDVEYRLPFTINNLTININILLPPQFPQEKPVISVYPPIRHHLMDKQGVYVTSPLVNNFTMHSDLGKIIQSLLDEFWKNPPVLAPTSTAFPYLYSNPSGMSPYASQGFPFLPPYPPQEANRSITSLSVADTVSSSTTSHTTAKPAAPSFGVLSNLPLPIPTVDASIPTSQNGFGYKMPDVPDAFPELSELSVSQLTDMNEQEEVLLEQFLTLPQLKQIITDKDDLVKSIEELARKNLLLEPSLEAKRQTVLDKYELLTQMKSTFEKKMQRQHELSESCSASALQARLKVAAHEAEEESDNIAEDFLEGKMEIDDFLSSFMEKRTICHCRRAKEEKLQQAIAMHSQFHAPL
Sequence of UniProt Q9UDW1 (Q9UDW1 whole entry, looked up): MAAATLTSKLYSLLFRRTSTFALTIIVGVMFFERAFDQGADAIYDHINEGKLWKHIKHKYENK
For TMEM223 (UniProt A0PJW6), the log2 fold change was 0.01.
USP25 isoform 3 (UniProt Q9UHP3) gave a log2 fold change of 0.011.
For VPS41 (UniProt P49754), the log2 fold change was 0.031.
WDR47 (UniProt O94967) was tested, and the log2 fold change was 0.
TMEM128 (UniProt Q5BJH2) gave a log2 fold change of -0.238.
WDR41 (UniProt Q9HAD4) was tested, and the log2 fold change was -0.07.
With TMEM9 (UniProt Q9P0T7) the log2 fold change was -0.004.
Target VPS51 (UniProt Q9UID3) has a log2 fold change of -0.016.
TYW1 (UniProt Q9NV66) was tested, and the log2 fold change was 0.057.
For TUBAL3 (UniProt A6NHL2), the log2 fold change was -0.034.
Target TOM1L1 (UniProt O75674) has a log2 fold change of -0.026.
With TPR (UniProt P12270) the log2 fold change was -0.118.
TP53BP1 isoform 2 (UniProt Q12888) was tested, and the log2 fold change was -0.078.
TRAPPC2L (UniProt Q9UL33) was tested, and the log2 fold change was -0.008.
In the case of U2AF1 isoform 2 (UniProt Q01081), the log2 fold change is reported as -0.036.
TMEM9B (UniProt Q9NQ34) gave a log2 fold change of -0.016.
For VPS37A (UniProt Q8NEZ2), the log2 fold change was 0.044.
In the case of WEE1 (UniProt P30291), the log2 fold change is reported as 0.037.
TNFAIP8 isoform 4 (UniProt O95379) gave a log2 fold change of -0.07.
With UBAP2L isoform 5 (UniProt Q14157) the log2 fold change was -0.03.
In the case of WDR43 (UniProt Q15061), the log2 fold change is reported as 0.017.
UFD1 isoform 1 (UniProt Q92890) gave a log2 fold change of -0.021.
Work on TRAPPC6B (UniProt Q86SZ2) yielded a log2 fold change of -0.014.
With UCHL5 isoform 3 (UniProt Q9Y5K5) the log2 fold change was 0.102.
XPOT (UniProt O43592) showed a log2 fold change of -0.026.
Work on TMEM208 (UniProt Q9BTX3) yielded a log2 fold change of -0.098.
UFM1 (UniProt P61960) gave a log2 fold change of 0.172.
Target UQCR10 (UniProt Q9UDW1) has a log2 fold change of -0.003.
USP7 (UniProt Q93009) gave a log2 fold change of 0.085.
WDR46 (UniProt O15213) was tested, and the log2 fold change was 0.052.
For TTI2 (UniProt Q6NXR4), the log2 fold change was 0.046.
With XPO1 (UniProt O14980) the log2 fold change was -0.036.
For TRMT10A (UniProt Q8TBZ6), the log2 fold change was 0.271 (active).
TMEM87B (UniProt Q96K49) gave a log2 fold change of -0.143.
With VPS13B (UniProt Q7Z7G8) the log2 fold change was -0.017.
In the case of VPS33A (UniProt Q96AX1), the log2 fold change is reported as -0.023.
With VWA3B isoform 6 (UniProt Q502W6) the log2 fold change was -0.049.
